# Screens: PubChem, several laboratories
# Most compounds without a hit are left out; they make up all but 1.8% or so of the library.
# Neddyl block: cullin neddylation inhibition | P61081+Q13564 | TR-FRET cullin neddylation, biochemical | calls only at 25 µM | 360,000 compounds, 0.58% hits | AID 651699; in the data active means inhibition above about 36%
# UHRF1 binding: UHRF1 methyl-DNA binding inhibition; AID 687016; 370,000 compounds, 0.75% hits; UHRF1 binding to methylated oligo, TR-FRET; Q96T88; inhibition, % at 4.4 µM;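 further: UHRF1 SRA domain binding a hemimethylated CpG hairpin DNA probe; 0% = median of test compound wells and 100% = reference inhibitor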
# Target sequence (Q96T88 whole entry, looked up, the tested form may be a part): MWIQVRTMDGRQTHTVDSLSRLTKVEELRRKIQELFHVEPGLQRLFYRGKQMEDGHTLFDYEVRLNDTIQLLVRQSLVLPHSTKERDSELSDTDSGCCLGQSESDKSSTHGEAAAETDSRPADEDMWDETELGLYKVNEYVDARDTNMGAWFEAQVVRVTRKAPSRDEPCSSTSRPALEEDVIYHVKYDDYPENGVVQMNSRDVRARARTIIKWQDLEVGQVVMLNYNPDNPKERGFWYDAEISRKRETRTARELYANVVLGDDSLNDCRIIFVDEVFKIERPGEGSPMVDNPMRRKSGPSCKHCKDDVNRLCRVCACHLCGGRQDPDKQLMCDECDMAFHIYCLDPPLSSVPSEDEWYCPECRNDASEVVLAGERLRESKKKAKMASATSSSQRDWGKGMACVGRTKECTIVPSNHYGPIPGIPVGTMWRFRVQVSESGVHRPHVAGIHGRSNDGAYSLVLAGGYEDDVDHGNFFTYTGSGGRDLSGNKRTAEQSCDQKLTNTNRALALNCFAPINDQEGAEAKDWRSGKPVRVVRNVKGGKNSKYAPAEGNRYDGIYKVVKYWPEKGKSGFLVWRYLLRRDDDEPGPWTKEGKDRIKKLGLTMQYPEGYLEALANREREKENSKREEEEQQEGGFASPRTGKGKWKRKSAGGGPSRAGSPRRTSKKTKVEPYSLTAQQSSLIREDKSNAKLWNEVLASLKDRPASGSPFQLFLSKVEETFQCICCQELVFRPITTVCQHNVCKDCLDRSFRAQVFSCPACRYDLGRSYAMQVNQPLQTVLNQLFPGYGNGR
# UBC13 polyUb: blocks human UBC13 polyubiquitin chain formation. P61088. TR-FRET. inhibition, % at 20 µM. 330,000 compounds, 0.47% hits; in the data active means inhibition above about 45%, passing the limit was not always enough
# MBD2 inh: blocks human MBD2 binding to methylated DNA; AID 686964; 370,000 compounds, 0.31% hits; TR-FRET, MBD2 binding to methylated oligonucleotide; inhibition, % at 4.4 µM; in the data active means inhibition above about 13%
# Neddyl conf: confirmation of human cullin neddylation inhibitors; shares compounds with Neddyl block; TR-FRET cullin neddylation biochemical assay; calls only at 25 µM; 1,800 compounds, 13% hits; AID 652217; in the data active means inhibition above about 40%;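 further: neddylation substrate is the cullin 1 ring ligase complex with SKP2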
# UHRF1 ctr MBD2: inhibits human UHRF1 binding to methylated oligonucleotide, MBD2 counter-screen | 1,000 compounds, 25% hits | TR-FRET | inhibition, % at 4.4 µM | shares compounds with MBD2 inh;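 further: UHRF1 SRA domain binding a labeled hemimethylated CpG hairpin DNA; 0% = vehicle only and 100% = reference inhibitor with vehicle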
# MBD2 confirm: MBD2-DBD methyl-DNA binding inhibition, TR-FRET confirmation; shares compounds with MBD2 inh; TR-FRET MBD2-DBD binding to methylated oligonucleotide; inhibition, % at 4.4 µM; 1,000 compounds, 26% hits; AID 720531; in the data active means inhibition above about 14%
# Active calls of the source: *; i = inactive; . = not tested or not shown; + = active, no number. Unless noted, no stated cut-off is given here; in the data, active means inhibition above about 21%; inactive means the rest.
SMILES,Neddyl block,UHRF1 binding,UBC13 polyUb,MBD2 inh,UHRF1 ctr MBD2,MBD2 confirm,others
COc1ccc(-c2c(C(=O)c3ccccc3)[nH]c(N)c2C(=O)c2ccccc2)cc1OC,i,1,.,1,.,.,
COc1ccc(C(=O)Nc2cc(=O)[nH]c3ncnn23)cc1,i,1,14,-1,.,.,
Cc1ccn2cc(C(=O)Nc3nnc(C)s3)nc2c1,+,-1,-26,5,.,.,Neddyl conf=i
CCN(CC)C(=O)c1cccc(-c2csc(C(O)c3ccc(F)cc3)n2)c1 (centres undefined),i,2,.,3,.,.,
Cc1ccccc1C(=O)N1CCN(c2ccc([N+](=O)[O-])c(NCc3ccco3)c2)CC1,i,1,-19,-11,.,.,
CCOCCn1c(=O)c2c(nc3n2CCN3c2ccc(C)cc2)n(C)c1=O,.,-1,-1,-4,.,.,
COC(=O)[C@H](CC(C)C)N(Cc1cn(CC2CCCCC2)nn1)S(=O)(=O)c1ccccc1Br,.,18,.,17*,8,11,
CCCCn1nnnc1C1(C)CCC(=O)N1CCc1ccc(O)cc1 (centres undefined),i,3,.,7,.,.,
CN(C)S(=O)(=O)N1CCC(c2ccc(F)cc2)C(COc2ccc3c(c2)OCO3)C1 (centres undefined),i,0,-4,0,.,.,
O=C(N/N=C/c1ccc([N+](=O)[O-])o1)c1ccncc1,+,-2,-20,-5,.,.,Neddyl conf=i
O=C(Nc1cc(C(=O)Nc2ccccc2C(=O)O)cc(C(=O)Nc2ccccc2C(=O)O)c1)c1ccccc1,+,0,-6,4,.,.,Neddyl conf=i
O=C(c1cnn2c(C(F)(F)F)cc(-c3ccc4c(c3)OCO4)nc12)N1CCCCC1,+,1,-12,0,.,.,Neddyl conf=i
O=C(CN1CCOCC1)NCCC12CC3CC(CC(C3)C1)C2,i,4,6,14*,2,4,
CCCCC(=O)Nc1ccc(N2CCN(c3ccc(F)cc3)CC2)cc1,i,4,-1,34*,3,2,
CCOC(=O)N1CCN(c2ccc3nnnn3n2)CC1,i,-2,-5,3,.,.,
CCCCn1c(NS(=O)(=O)c2ccccc2)c(S(=O)(=O)c2ccc(C)cc2)c2nc3ccccc3nc21,i,17,.,21*,-4,14*,
C=C(C)C(=O)Oc1ccc(N=Nc2ccc(C)cc2)ccc1=O,i,62*,.,38*,66*,43*,
Nc1ncc(C(=O)O)c(-c2ccccc2)n1,i,2,.,37*,6,2,
O=C(CSc1ccccc1)N1CCc2ccccc21,i,22*,4,14*,2,2,
COc1cccc(/C=C/C(=O)OCC(=O)Nc2ccc(S(=O)(=O)N3CCCC3)cc2)c1,.,-3,6,1,.,.,
O=C(Nc1cccc(F)c1)c1cccnc1NCCc1ccccc1,+,-3,14,-2,.,.,Neddyl conf=i
COCCNC(=O)NC(=O)CSc1nc(C)c(C)c(C)n1,i,0,-12,-6,.,.,
COc1cc(-c2nnc(CSc3nnc(Nc4ccc(C(C)C)cc4)s3)o2)cc(OC)c1OC,+,-4,-14,-2,.,.,Neddyl conf=i
COc1cc(-c2cc(C(=O)N3CCN(c4ccccn4)CC3)c3ccccc3n2)cc(OC)c1OC,+,-1,6,2,.,.,Neddyl conf=i
C#CCOCCOCCOCCNc1nc(N2CCN(C(=O)[C@H]([C@@H](C)CC)n3cc([C@@H](N)CC(C)C)nn3)CC2)nc(N2CCN(C(=O)[C@H](Cc3cc4ccccc4[nH]3)n3cc([C@@H](N)C(C)CC)nn3)CC2)n1 (some centres undefined),.,.,81*,.,.,.,
SMILES,Neddyl block,UHRF1 binding,UBC13 polyUb,MBD2 inh,UHRF1 ctr MBD2,MBD2 confirm,others
COc1ccc(-c2cc(C(=O)N3CCN(c4ccccc4O)CC3)c3ccccc3n2)cc1OC,+,-1,4,1,.,.,Neddyl conf=+
CCOc1ccc(Cl)cc1-c1cc(C(=O)NCc2ccccc2)[nH]n1,i,0,.,-2,.,.,
CCOc1ccc(NC(=O)CN(C)C(=O)c2ccccc2Cc2ccccc2)cc1OCC,i,21*,10,5,.,.,
COCCn1c(C)cc(C(=O)COC(=O)c2cc3c(s2)CCC3)c1C,i,20,0,16*,23*,19*,
COc1ccccc1NC(=S)N(CCCN1CCOCC1)Cc1ccccn1,i,1,6,-1,.,.,
COc1ccc2c(CC(=O)N3CCN(S(=O)(=O)c4cccs4)CC3)coc2c1,i,5,7,-6,.,.,
CC12CCC(C/C1=N\N=C1\NC(=O)/C(=C\c3ccc(Cl)cc3)S1)C2(C)C (centres undefined),i,17,-38,13*,3,1,
Cc1cc(C(=O)N/N=C/c2ccccc2)c(C)o1,i,-2,-5,-1,.,.,
COCCNC(=O)C(c1ccco1)N(C(=O)Cn1nnc2ccccc21)c1cc(C)ccc1C (centres undefined),i,-1,6,-1,.,.,
COc1cc2c(cc1O)C(Cc1ccc(O)cc1)[N+](C)([O-])CC2 (centres undefined),i,0,-2,5,.,.,
COc1ccc(-c2nc3c4ccccc4ccn3c2Cc2cccc(F)c2)cc1OC,i,15,.,15*,6,5,
COc1ccc(CCNC(=O)CCNC(=O)N2CC(=O)Nc3ccccc32)cc1,i,0,6,-5,.,.,
Cc1ccc(C)n1C(CC(=O)O)c1ccc(C#N)cc1 (centres undefined),i,95*,3,27*,11,5,
C/C(=N\NC(=O)c1ccc(CSc2cccc3cccnc23)cc1)C1CCCCC1,+,-7,14,-7,.,.,Neddyl conf=i
Cc1ccsc1/C=N/NC(=O)c1sccc1C,i,-1,-4,3,.,.,
O=C(NCCCN1CCCC1=O)c1cc(NS(=O)(=O)c2ccc(F)cc2)cc(NS(=O)(=O)c2ccc(F)cc2)c1,i,0,7,2,.,.,
COc1ccc(Cc2c(C3CCCCC3)nc3ccc(C)cn23)c(C)c1,.,25*,.,18*,5,6,
COc1cc(OC)cc(-c2c(-c3ccc(F)cc3)c3cc(-c4ccc(OC)nc4)ccc3n2C)c1,i,2,29,1,.,.,
Cc1ccccc1-c1ncc(CN2CCN(C3CCCCC3)C(CCO)C2)cn1 (centres undefined),i,0,13,4,.,.,
O=C(Cn1cnc([N+](=O)[O-])n1)NC1CC1,i,-1,-11,-1,.,.,
C[C@H](NC(=O)c1cc2c(cn1)[nH]c1ccccc12)C(=O)O,+,1,6,42*,3,3,Neddyl conf=+
O=C(CSc1nc2ncc(Cl)cc2[nH]1)c1ccc2c(c1)OCO2,i,4,5,0,.,.,
CCOC(=O)[C@H]1[C@H]2COc3ccccc3[C@@H]2N2C(=O)c3ccccc3NC(=O)[C@@]12C,i,20,4,18*,7,3,
O=C(CCCN=C1NS(=O)(=O)c2ccccc21)OCC(=O)c1ccccc1,i,-3,-1,1,.,.,
Cc1cc(Oc2ccc([N+](=O)[O-])cc2)nc(N2CCOCC2)n1,i,1,10,-4,.,.,
